Experimental data from the supplement of paper PMC8728848.
This is one part of a sample in which the strongest signals are shown more often than they occur.

What was measured:
Assay in all cases: glycan array binding signal (z-score within array); higher = stronger binding
Conditions in all cases: glycan notation: IUPAC condensed, linker removed
[1] = biological target: Fuc(a1-2)Gal(b1-3)[Fuc(a1-4)]GlcNAc(b1-3)[Gal(b1-4)GlcNAc(b1-6)]Gal(b1-4)Glc
How it was run: (§1)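 The binding signal is a Z-score computed within each array. Data were drawn from 3228 arrays in the Consortium for Functional Glycomics database, restricted to those with a known protein sequence. Scores were averaged over arrays of the same protein sequence at different concentrations or buffers, and over linkers, and negative values can be taken as non-binding.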

Fuc(a1-2)Gal(b1-4)Glc = biological target: Fuc(a1-2)Gal(b1-4)Glc
How it was run: as §1

[2] = biological target: Fuc(a1-2)Gal(b1-4)[Fuc(a1-3)]GlcNAc(b1-3)GalNAc
How it was run: as §1

[3] = biological target: Fuc(a1-2)[Gal(a1-4)]Gal(b1-4)GlcNAc
How it was run: as §1

[4] = biological target: Fuc(a1-2)[GalNAc(a1-3)]Gal
How it was run: as §1

[5] = biological target: Fuc(a1-3)[Gal(b1-4)]GlcNAc(b1-6)GalNAc
How it was run: as §1

[6] = biological target: Fuc(a1-3)[GalNAc(b1-4)]GlcNAc
How it was run: as §1

[7] = biological target: Gal(a1-3)Fuc(a1-2)Gal(b1-4)GlcNAc(b1-3)[Gal(a1-3)Fuc(a1-2)Gal(b1-4)GlcNAc(b1-6)]GalNAc
How it was run: as §1

[8] = biological target: Gal(a1-3)Gal(b1-3)GlcNAc(b1-2)Man(a1-3)[Gal(a1-3)Gal(b1-3)GlcNAc(b1-2)Man(a1-6)]Man(b1-4)GlcNAc(b1-4)GlcNAc
How it was run: as §1

[9] = biological target: Gal(a1-3)Gal(b1-4)[Fuc(a1-3)]GlcNAc(b1-2)Man(a1-3)[Gal(a1-3)Gal(b1-4)[Fuc(a1-3)]GlcNAc(b1-2)Man(a1-6)]Man(b1-4)GlcNAc(b1-4)GlcNAc
How it was run: as §1

Gal(a1-4)Gal(b1-4)Glc = biological target: Gal(a1-4)Gal(b1-4)Glc
How it was run: as §1

[10] = biological target: Gal(b1-3)GlcNAc(b1-6)Gal(b1-4)GlcNAc
How it was run: as §1

[11] = biological target: Gal(b1-3)[Fuc(a1-4)]GlcNAc(b1-2)Man(a1-3)[Gal(b1-3)[Fuc(a1-4)]GlcNAc(b1-2)Man(a1-6)]Man(b1-4)GlcNAc(b1-4)GlcNAc
How it was run: as §1

[12] = biological target: Gal(b1-4)GlcNAc(b1-2)Man(a1-3)Man(b1-4)GlcNAc(b1-4)GlcNAc
How it was run: as §1

[13] = biological target: Gal(b1-4)GlcNAc(b1-2)Man(a1-3)[Gal(b1-4)GlcNAc(b1-2)Man(a1-6)]Man(b1-4)GlcNAc(b1-4)[Fuc(a1-6)]GlcNAc
How it was run: as §1

[14] = biological target: Gal(b1-4)GlcNAc(b1-2)Man(a1-6)Man(b1-4)GlcNAc(b1-4)GlcNAc
How it was run: as §1

[15] = biological target: Gal(b1-4)GlcNAc(b1-3)[Gal(b1-4)GlcNAc(b1-6)]GalNAc
How it was run: as §1

[16] = biological target: Gal(b1-4)GlcNAc(b1-6)[Gal(b1-3)]GalNAc
How it was run: as §1

Gal3S(b1-4)GlcNAc = biological target: Gal3S(b1-4)GlcNAc
How it was run: as §1

[17] = biological target: Gal3S(b1-4)[Fuc(a1-3)]Glc
How it was run: as §1

Gal3S4S(b1-4)GlcNAc = biological target: Gal3S4S(b1-4)GlcNAc
How it was run: as §1

Gal3S6S(b1-4)GlcNAc = biological target: Gal3S6S(b1-4)GlcNAc
How it was run: as §1

GalNAc(b1-3)Gal = biological target: GalNAc(b1-3)Gal
How it was run: as §1

Glc(b1-4)Glc = biological target: Glc(b1-4)Glc
How it was run: as §1

[18] = biological target: GlcNAc(a1-4)Gal(b1-4)GlcNAc(b1-3)Gal(b1-4)GlcNAc
How it was run: as §1

[19] = biological target: GlcNAc(a1-4)Gal(b1-4)GlcNAc(b1-3)Gal(b1-4)[Fuc(a1-3)]GlcNAc(b1-3)Gal(b1-4)[Fuc(a1-3)]GlcNAc
How it was run: as §1

[20] = biological target: GlcNAc(a1-6)Gal(b1-4)GlcNAc
How it was run: as §1

[21] = biological target: GlcNAc(b1-6)Gal(b1-4)GlcNAc
How it was run: as §1

Kdn(a2-3)Gal(b1-3)GalNAc = biological target: Kdn(a2-3)Gal(b1-3)GalNAc
How it was run: as §1

[22] = biological target: Man(a1-2)Man(a1-3)[Man(a1-2)Man(a1-6)]Man
How it was run: as §1

[23] = biological target: Man(a1-2)Man(a1-3)[Man(a1-2)Man(a1-6)]Man(a1-6)[Man(a1-2)Man(a1-2)Man(a1-3)]Man
How it was run: as §1

[24] = biological target: Man(a1-2)Man(a1-3)[Man(a1-2)Man(a1-6)]Man(a1-6)[Man(a1-2)Man(a1-2)Man(a1-3)]Man(b1-4)GlcNAc(b1-4)GlcNAc
How it was run: as §1

[25] = biological target: Man(a1-2)Man(a1-6)[Man(a1-3)]Man(a1-6)[Man(a1-2)Man(a1-2)Man(a1-3)]Man(b1-4)GlcNAc(b1-4)GlcNAc
How it was run: as §1

[26] = biological target: Neu5Ac(a2-3)Gal(b1-3)[Neu5Ac(a2-6)]GalNAc
How it was run: as §1

[27] = biological target: Neu5Ac(a2-3)Gal(b1-4)GlcNAc(b1-6)[Neu5Ac(a2-3)Gal(b1-3)]GalNAc
How it was run: as §1

Neu5Ac(a2-6)Gal(b1-4)Glc = biological target: Neu5Ac(a2-6)Gal(b1-4)Glc
How it was run: as §1

[28] = biological target: Neu5Ac(a2-6)Gal(b1-4)GlcNAc(b1-2)Man(a1-3)[Man(a1-6)]Man(b1-4)GlcNAc(b1-4)GlcNAc
How it was run: as §1

B1: Eosinophil cationic protein (ECP) (Homo sapiens), P12724 (protein)
chain: MVPKLFTSQICLLLLLGLMGVEGSLHARPPQFTRAQWFAIQHISLNPPRCTIAMRAINNYRWRCKNQNTFLRTTFANVVNVCGNQSIRCPHNRTLNNCHRSRFRVPLLHCDLINPGAQNISNCTYADRPGRRFYVVACDNRDPRDSPRYPVVPVHLDTTI
glycan array binding signal (z-score) [1]: -0.315
glycan array binding signal (z-score) (Fuc(a1-2)Gal(b1-4)Glc): -0.348
glycan array binding signal (z-score) [2]: 2.14
glycan array binding signal (z-score) [3]: -0.421
glycan array binding signal (z-score) [4]: -0.298
glycan array binding signal (z-score) [5]: 2.25
glycan array binding signal (z-score) [6]: -0.183
glycan array binding signal (z-score) [7]: 0.494
glycan array binding signal (z-score) [8]: 1.32
glycan array binding signal (z-score) [9]: 2.23
glycan array binding signal (z-score) (Gal(a1-4)Gal(b1-4)Glc): -0.102
glycan array binding signal (z-score) [10]: -0.17
glycan array binding signal (z-score) [11]: 0.007
glycan array binding signal (z-score) [12]: -0.103
glycan array binding signal (z-score) [13]: 0.16
glycan array binding signal (z-score) [14]: -0.08
glycan array binding signal (z-score) [15]: -0.091
glycan array binding signal (z-score) [16]: -0.081
glycan array binding signal (z-score) (Gal3S(b1-4)GlcNAc): 0.818
glycan array binding signal (z-score) [17]: 2.4
glycan array binding signal (z-score) (Gal3S4S(b1-4)GlcNAc): -0.557
glycan array binding signal (z-score) (Gal3S6S(b1-4)GlcNAc): 2.7
glycan array binding signal (z-score) (GalNAc(b1-3)Gal): -0.382
glycan array binding signal (z-score) (Glc(b1-4)Glc): 0.024
glycan array binding signal (z-score) [18]: 8.33
glycan array binding signal (z-score) [19]: 4.18
glycan array binding signal (z-score) [20]: 3.15
glycan array binding signal (z-score) [21]: 0.126
glycan array binding signal (z-score) (Kdn(a2-3)Gal(b1-3)GalNAc): 0.204
glycan array binding signal (z-score) [22]: -0.495
glycan array binding signal (z-score) [23]: -0.174
glycan array binding signal (z-score) [24]: -0.101
glycan array binding signal (z-score) [25]: 0.498
glycan array binding signal (z-score) [26]: -0.097
glycan array binding signal (z-score) [27]: -0.004
glycan array binding signal (z-score) (Neu5Ac(a2-6)Gal(b1-4)Glc): 0.151
glycan array binding signal (z-score) [28]: -0.018
